Test results: PubChem BioAssay (NCATS)
Where “and” joins values, the source holds several entries; their conditions need not be identical. Identical values can stand only once. Inconclusive results are not listed. Where a call stands in place of a potency, no number is given. Some structures have more than one record in an assay (separate samples or runs), and their calls can disagree. Calls of active or inactive are those of the source. Unless noted, the call rests on the fitted dose curve; in most records, active means well fitted curve in the direction sought with a large enough effect; inconclusive means small, poorly fitted or top-dose-only effect, or another doubt; inactive means no such curve, though single readings can be large; an effect the other way counts as inactive or inconclusive.

Assays:
[1] = AP1 Signaling Pathway (AID 357; active means well fitted curve in either direction with a large enough effect, not every such curve was filed as active); details: ME-180 AP-1-bla reporter, EGF-induced, beta-lactamase ratio, 5 h; at 38 µM (top of the series)
Summary of the method: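 ME-180 cells with beta-lactamase reporter under AP-1 response element, stimulated with EC50 EGF; compounds tested in titration series, 5 h at 37 °C. CCF4 substrate added 2.5 h at room temperature; 460/530 nm emission ratio gave %activity and AC50.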

[2] = molecular target: Cytochrome P450 1A2 (Homo sapiens) (UniProt P05177); experiment: p450-cyp1a2 (AID 410; calls by dose curve; further: potency means the concentration at half of the fitted maximal effect)
Summary of the method: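 Inhibition was calculated relative to 57 uM furafylline (full inhibition). The reaction used human CYP1A2 at 20nM with Luciferin-ME at its Km, 100uM, driven by an NADPH-regenerating system for 60 min at room temperature.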

[3] = NFAT Signaling Pathway (AID 444; active means well fitted curve in either direction with a large enough effect, not every such curve was filed as active;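 further: carbachol stimulus at about its EC50 of 1 µM final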); details: Jurkat NFAT-bla M1, carbachol, beta-lactamase ratio, 5 h; at 38 µM (top of the series)
Summary of the method: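 Jurkat cells carrying an NFAT-driven β-lactamase reporter and co-transfected muscarinic M1 receptor were treated with compound plus carbachol (1 uM final, an EC50 level) for 5 h at 37 °C. CCF4 loading followed for 1 h at RT; 460/530 nm ratio gave %activity.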

[4] = Stat Signaling Pathway (AID 446; active means well fitted curve in either direction with a large enough effect, not every such curve was filed as active;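 further: ME-180 cervical cancer cells given 40 pM IL-6 alongside compound; SIE-controlled beta-lactamase reporter measured as 460/530 nm FRET emission ratio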); details: ME-180 SIE beta-lactamase reporter, IL-6 stimulated, 5 h; at 38 µM (top of the series)
Summary of the method: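 ME-180 SIE-bla cells; overnight plating; cpd + IL-6 40 pM, 5 h, 37 C; LiveBLAzer 2.5 h RT; 460/530 nm emission ratio. Normalized to 300 pM IL-6 and 125 nM JAK inhibitor controls.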

[5] = molecular target: Glucocorticoid receptor (Homo sapiens) (UniProt P04150); experiment: GR-GFP Redistribution (AID 450;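 active means compounds whose dose series gives a full or clear partial fitted curve of increased nuclear translocation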; further: potency means the concentration at half of the fitted maximal effect); details: U2OS GR-GFP nuclear translocation, laser cytometry, 2 h
[6] = molecular target: Glucocorticoid receptor (Homo sapiens) (UniProt P04150); experiment: GR-EFC Redistribution (AID 451; calls by dose curve; further: potency means the concentration at half of the fitted maximal effect); details: CHO-K1 GR-EFC translocation, beta-gal luminescence, 2 h
Summary of the method: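 CHO-K1 cells stably expressing nuclear-localized β-gal enzyme acceptor and GR fused C-terminally to the enzyme donor fragment; ligand-driven nuclear translocation restores β-gal by complementation. Compounds titrated up to 46 uM final, 2 h at 37 °C; luminescence read.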

[7] = molecular target: Mitogen-activated protein kinase 10 (Mus musculus) (UniProt Q61831); experiment: JNK3 AlphaScreen Assay (AID 530; active means well fitted curve in either direction with a large enough effect, not every such curve was filed as active;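 further: kinase came from lysate of stimulated human HepG2 cells; signal reports phosphorylation of biotinylated GST-cJun 1-79 at Ser73 with 10 µM ATP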)
Summary of the method: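 JNK3 came from HepG2 lysates pre-activated with IL-1beta and TNF-alpha and phosphorylated biotinylated GST-cJun (1-79) at 10 uM ATP, pH 7.6, room temperature. Compounds were titrated. AlphaScreen signal used anti-phospho-cJun (Ser73) antibody.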

[8] = molecular target: 3',5'-cyclic-AMP phosphodiesterase 4B (Homo sapiens) (UniProt Q07343); experiment: qHTS Assay for Inhibitors of PDE-IV (AID 607; active means well fitted activation curve with a large enough effect in the main read-out, with a control signal flat, not every such curve was filed as active)
Summary of the method: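 ACTOne HEK293 cells carry a modified cAMP-gated CNG channel and express endogenous PDE4; plated 1000 cells/well, compounds up to 22.9 uM final. Membrane-potential dye fluorescence (ex 535/em 590) was read; parental cells received 10 uM forskolin + 100 uM RO 20-1724.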

[9] = molecular target: Guanine nucleotide-binding protein G(i) subunit alpha-1 (Homo sapiens) (UniProt P63096); experiment: qHTS Assay for Inhibitors of RGS12 GoLoco Motif Activity (Green Fluorophore) (AID 879);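 further: negative values mean loss of peptide binding seen as reduced polarization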
Summary of the method: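 Fluorescence polarization assay: 50 nM Gαi1 with 10 nM FITC-labeled RGS12 GoLoco peptide in 10 mM Tris pH 7.5, 150 mM NaCl, 0.1 mM GDP, 0.05% NP40, 10 min at room temperature with compound.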

[10] = molecular target: Cytochrome P450 2C9 (Homo sapiens) (UniProt P11712); experiment: qHTS Assay for Inhibitors and Substrates of Cytochrome P450 2C9 (AID 883); further: nearly all actives have a fitted effect of over 60% in size; further: potency means the concentration at half of the fitted maximal effect
Summary of the method: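 A luminogenic readout tracked human CYP2C9 (10nM) converting deoxyluciferin (100uM, at KM) in 25mM KPO4 during 60 min at 37C with regenerated NADPH. Values normalized to 57uM sulphaphenazole as complete inhibition.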

[11] = molecular target: Cytochrome P450 3A4 (Homo sapiens) (UniProt P08684); experiment: qHTS Assay for Inhibitors and Substrates of Cytochrome P450 3A4 (AID 884); further: nearly all actives have a fitted effect of over 50% in size; further: potency means the concentration at half of the fitted maximal effect
Summary of the method: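 20 nM human CYP3A4 with 25 uM Luciferin-PPXE (at KM) in 200 mM KPO4, preincubated 10 min with compound; NADPH regeneration started a 60 min RT reaction. Luciferin detected by luminescence, normalized to 57 uM ketoconazole as full inhibition.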

[12] = molecular target: Cytochrome P450 3A4 (Homo sapiens) (UniProt P08684); experiment: qHTS Assay for Activators of Cytochrome P450 3A4 (AID 885); further: nearly all actives have a fitted effect of over 65% in size
Summary of the method: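 20nM CYP3A4 + 25uM Luciferin-PPXE (=KM), 200mM KPO4; cpd 10 min RT; NADPH regen, 60 min RT; stop w/ detection buffer, 20 min; luminescence. Normalized to 57 uM ketoconazole.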

[13] = qHTS Assay for Identification of Small Molecule Antagonists for NFkB Signaling Pathway (AID 895; active means well fitted inhibition curve with a large enough effect in the signal ratio, with a control signal flat, not every such curve was filed as active; the % refers to the signal ratio)
Summary of the method: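 NFkB-bla ME-180 cervical carcinoma cells with beta-lactamase reporter under NFkB response element; compounds added, then TNF alpha at 10 pM final (EC50), 5 h at 37 C. LiveBLAzer substrate 2 h, room temperature; emission 460/530 nm at 405 nm excitation.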

[14] = qHTS Assay for Identification of Small Molecule Agonists for Thrombopoietin (TPO) Signaling Pathway (AID 917)
Summary of the method: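 IL-3-dependent murine pro-B Ba/F3 cells, stably transfected with human TPO receptor and GpIIb-promoter luciferase, are incubated 24 hrs at 37 C with test compound and 26 pM TPO; luciferase signal is read after 10 min at room temperature.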

[15] = molecular target: Muscarinic acetylcholine receptor M1 (Rattus norvegicus) (UniProt P08482); experiment: qHTS Assay for Antagonists of Acetylcholine Muscarinic M1 Receptor: Measurement of IP-One Response (AID 944); further: nearly all actives have a fitted effect of over 75% in size
Summary of the method: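 Steps: plate transfected CHO-M1 cells overnight; add test compound, 10 min; add carbachol (200 nM, EC80) in stimulation buffer with LiCl; incubate 30 min; add labelled IP1 tracer and anti-IP1 antibody in lysis buffer; read HTRF after 10 min.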

[16] = molecular target: Pyruvate kinase PKM (Homo sapiens) (UniProt P14618); experiment: qHTS Assay for Activators of Human Muscle Pyruvate Kinase (AID 954; active means well fitted curve in the direction sought with a large enough effect, not every such curve was filed as active)
Summary of the method: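 Luminescence from a luciferase ATP-detection/stop reagent reported PKM2 activity. Reactions contained 0.1 nM purified human enzyme, 0.5 mM PEP, 0.1 mM ADP and 7 mM MgCl2 at pH 7.2, run 1 h at RT.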

[17] = molecular target: Alpha-galactosidase A (Homo sapiens) (UniProt P06280); experiment: Counterscreen for Glucocerebrosidase Inhibitors: qHTS Assay for Human alpha-Galactosidase at pH 4.5 (AID 992)
Summary of the method: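 Enzyme at 2 nM final was combined with compound (0.7 nM to 77 uM) and 80 uM 4-methylumbelliferyl alpha-D-galactopyranoside in 50 mM citric acid, 0.005% Tween-20, pH 4.5. After 20 min at room temperature, fluorescence was read (Ex 365/Em 440 nm); AC50 came from Hill fits.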

[18] = molecular target: alpha-glucosidase (Oryza sativa, rice) (UniProt Q653V4); experiment: Counterscreen for Glucocerebrosidase Inhibitors: qHTS Assay for Rice alpha-Glucosidase at pH 5.0 (AID 997)
Summary of the method: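 Rice alpha-glucosidase (4 nM final) with 400 uM 4-methylumbelliferyl-alpha-D-glucopyranoside in citrate buffer pH 5.0, 20 min at room temperature, stopped at pH 10; fluorescence 365/440 nm, compounds 0.7 nM–77 uM, AC50 from Hill fits.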

[19] = qHTS Assay for Lipid Storage Modulators (AID 1519; calls by dose curve); details: Drosophila S3 cells, BODIPY lipid droplet/cell ratio, laser cytometry, cells loaded with oleic acid; for activity change, negative = inhibition: at 57.5 µM (top of the series)
Summary of the method: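 Cells seeded at 5,000 per well were treated with compounds over a concentration series and loaded with oleic acid (400 uM, as added). Lipid droplet fluorescence (488 nm excitation, 500-530 nm channel) was read by laser-scanning cytometry and normalized to 20 uM Triacsin C.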

[20] = molecular target: DNA dC->dU-editing enzyme APOBEC-3G (Homo sapiens) (UniProt Q9HC16); experiment: qHTS for inhibitors of Vif-A3G interactions: Validation (AID 588379)
Summary of the method: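 HeLa cells stably expressing Vif and A3G-eYFP, 700 cells/well, incubated overnight at 37 deg C, then exposed to compound overnight at 37 deg C. Inhibition of Vif-mediated degradation read as increased yellow fluorescence (Ex 488/Em 500-530) by laser-scanning cytometry.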

[21] = test system: Zika virus NS2B-NS3 protease; experiment: Primary screen GU AMC qHTS for Zika virus inhibitors (AID 1347154); further: nearly all actives have a fitted effect of over 70% in size
Summary of the method: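 Unlinked Zika NS2B hydrophilic domain/NS3 protease domain noncovalent complex (25 nM final) in 10 mM Tris-HCl pH 8.0, 0.01% Tween 20, with AMC peptide substrate. Fluorescence (ex 340, em 450 nm) change over 15 min, room temperature; percent inhibition fitted to 4-parameter Hill equation.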

[22] = Primary qHTS for small molecule stabilizers of the endoplasmic reticulum resident proteome: Secreted ER Calcium Modulated Protein (SERCaMP) assay (AID 1508630)
Summary of the method: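 GLuc-SERCaMP-expressing SH-SY5Y cells, pretreated 16 h with compound, are challenged with thapsigargin to empty ER calcium stores; after 4 h, coelenterazine is added directly to the medium and luminescence is imaged.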

[23] = molecular target: Rap guanine nucleotide exchange factor 3 (Homo sapiens) (UniProt O95398); experiment: Confirmatory qHTS for antagonist of cAMP-regulated guanine nucleotide exchange factor 3 (EPAC1) (AID 1645880); further: nearly all actives have a fitted effect of over 55% in size
Summary of the method: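 Nucleotide exchange uses 100 nM EPAC1, 250 nM RAP1B-BODIPY-GDP and 50 uM GDP, with compounds in a concentration-titration series. After 5 min at room temperature, fluorescence (480 nm ex/540 nm em) is read every 5 min for 30 min. Data are normalized to control ATA and DMSO.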

[24] = molecular target: Rap guanine nucleotide exchange factor 3 (Homo sapiens) (UniProt O95398); experiment: Confirmatory qHTS for agonist of cAMP-regulated guanine nucleotide exchange factor 3 (EPAC1) (AID 1645881);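 further: EPAC1 catalysed release of BODIPY-GDP from Rap1B seen as fluorescence loss; nearly all actives have a fitted effect of over 75% in size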
[25] = molecular target: Rap guanine nucleotide exchange factor 4 (Homo sapiens) (UniProt Q8WZA2); experiment: Confirmatory qHTS for agonist of cAMP-regulated guanine nucleotide exchange factor 4 (EPAC2) (AID 1645884);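 further: nucleotide exchange releases bodipy-GDP from Rap1 and this lowers its fluorescence; nearly all actives have a fitted effect of over 65% in size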
[26] = molecular target: Rap guanine nucleotide exchange factor 4 (Homo sapiens) (UniProt Q8WZA2); experiment: Confirmatory qHTS for antagonist of cAMP-regulated guanine nucleotide exchange factor 4 (EPAC2) (AID 1645885); further: nearly all actives have a fitted effect of over 25% in size
[27] = molecular target: Ubiquitin carboxyl-terminal hydrolase 1 (Homo sapiens) (UniProt O94782); experiment: Inhibitors of USP1/UAF1: Pilot qHTS (AID 504865);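 further: rhodamine fluorescence freed from ubiquitin-rhodamine substrate followed over time; top concentration of the series differs between compounds; nearly all actives have a fitted effect of over 35% in size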
Summary of the method: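 Enzyme-free wells gave the negative control, while test wells held 1nM USP1/UAF1 preincubated with compound for 15 min at room temperature. Ub-Rho at 150nM final started the reaction, and fluorescence at 480/540 nm was recorded kinetically.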

[28] = measured here: cell count channel max response
[29] = measured here: lipid channel max response

Sequence of Cytochrome P450 1A2 (Homo sapiens) (P05177 whole entry, looked up): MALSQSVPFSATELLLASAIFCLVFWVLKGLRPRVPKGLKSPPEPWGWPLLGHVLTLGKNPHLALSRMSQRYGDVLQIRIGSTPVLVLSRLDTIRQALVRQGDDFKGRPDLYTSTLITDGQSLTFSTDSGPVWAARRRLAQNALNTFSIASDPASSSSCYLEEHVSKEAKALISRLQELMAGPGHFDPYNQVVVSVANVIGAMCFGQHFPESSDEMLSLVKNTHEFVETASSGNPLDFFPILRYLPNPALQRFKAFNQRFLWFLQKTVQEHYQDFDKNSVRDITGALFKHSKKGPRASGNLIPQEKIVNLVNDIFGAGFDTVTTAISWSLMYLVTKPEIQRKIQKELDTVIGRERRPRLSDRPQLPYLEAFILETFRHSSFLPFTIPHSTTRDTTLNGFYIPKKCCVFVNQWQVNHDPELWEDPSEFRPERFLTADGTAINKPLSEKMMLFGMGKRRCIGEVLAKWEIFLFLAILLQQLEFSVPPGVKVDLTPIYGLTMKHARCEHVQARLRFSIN
Sequence of 3',5'-cyclic-AMP phosphodiesterase 4B (Homo sapiens) (Q07343 whole entry, looked up): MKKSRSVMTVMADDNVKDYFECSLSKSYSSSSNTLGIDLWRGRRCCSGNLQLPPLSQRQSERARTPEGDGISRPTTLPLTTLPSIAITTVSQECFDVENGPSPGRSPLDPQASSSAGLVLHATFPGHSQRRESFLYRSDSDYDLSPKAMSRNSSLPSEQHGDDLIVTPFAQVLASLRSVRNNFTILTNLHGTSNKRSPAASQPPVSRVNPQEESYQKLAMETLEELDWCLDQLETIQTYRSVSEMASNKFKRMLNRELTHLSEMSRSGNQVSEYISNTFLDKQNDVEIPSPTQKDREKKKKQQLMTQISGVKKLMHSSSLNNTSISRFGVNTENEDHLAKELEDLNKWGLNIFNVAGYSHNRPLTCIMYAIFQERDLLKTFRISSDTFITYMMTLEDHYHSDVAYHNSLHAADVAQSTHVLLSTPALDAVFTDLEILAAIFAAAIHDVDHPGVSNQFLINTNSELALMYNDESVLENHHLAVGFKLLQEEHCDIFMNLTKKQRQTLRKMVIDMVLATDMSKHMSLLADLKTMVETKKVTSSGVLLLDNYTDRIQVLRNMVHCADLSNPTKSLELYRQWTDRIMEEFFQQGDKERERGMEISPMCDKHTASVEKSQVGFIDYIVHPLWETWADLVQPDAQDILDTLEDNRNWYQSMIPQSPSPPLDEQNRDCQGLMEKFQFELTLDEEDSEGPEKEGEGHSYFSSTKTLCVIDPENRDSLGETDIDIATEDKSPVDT
Sequence of Glucocorticoid receptor (Homo sapiens) (P04150 whole entry, looked up, the tested form may be a part): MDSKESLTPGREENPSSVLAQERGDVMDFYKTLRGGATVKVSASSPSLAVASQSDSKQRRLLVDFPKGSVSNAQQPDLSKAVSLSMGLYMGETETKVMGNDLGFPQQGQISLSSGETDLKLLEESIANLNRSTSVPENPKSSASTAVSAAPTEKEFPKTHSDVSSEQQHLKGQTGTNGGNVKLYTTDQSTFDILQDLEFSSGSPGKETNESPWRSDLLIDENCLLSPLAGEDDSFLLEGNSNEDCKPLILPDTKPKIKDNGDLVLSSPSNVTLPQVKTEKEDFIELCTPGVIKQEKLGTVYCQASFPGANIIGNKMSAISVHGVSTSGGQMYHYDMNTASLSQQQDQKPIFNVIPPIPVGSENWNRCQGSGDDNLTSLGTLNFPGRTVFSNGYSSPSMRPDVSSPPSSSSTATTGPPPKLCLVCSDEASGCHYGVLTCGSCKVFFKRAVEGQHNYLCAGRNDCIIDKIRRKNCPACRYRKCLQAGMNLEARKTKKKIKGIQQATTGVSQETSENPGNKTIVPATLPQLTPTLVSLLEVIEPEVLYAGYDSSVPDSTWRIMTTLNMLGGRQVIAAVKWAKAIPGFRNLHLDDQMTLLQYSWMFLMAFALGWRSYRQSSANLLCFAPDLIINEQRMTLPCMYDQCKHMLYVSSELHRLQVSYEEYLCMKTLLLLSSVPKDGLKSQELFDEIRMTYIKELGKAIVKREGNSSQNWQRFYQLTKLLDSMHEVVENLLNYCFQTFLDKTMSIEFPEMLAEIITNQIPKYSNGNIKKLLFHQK
Sequence of Cytochrome P450 3A4 (Homo sapiens) (P08684 whole entry, looked up): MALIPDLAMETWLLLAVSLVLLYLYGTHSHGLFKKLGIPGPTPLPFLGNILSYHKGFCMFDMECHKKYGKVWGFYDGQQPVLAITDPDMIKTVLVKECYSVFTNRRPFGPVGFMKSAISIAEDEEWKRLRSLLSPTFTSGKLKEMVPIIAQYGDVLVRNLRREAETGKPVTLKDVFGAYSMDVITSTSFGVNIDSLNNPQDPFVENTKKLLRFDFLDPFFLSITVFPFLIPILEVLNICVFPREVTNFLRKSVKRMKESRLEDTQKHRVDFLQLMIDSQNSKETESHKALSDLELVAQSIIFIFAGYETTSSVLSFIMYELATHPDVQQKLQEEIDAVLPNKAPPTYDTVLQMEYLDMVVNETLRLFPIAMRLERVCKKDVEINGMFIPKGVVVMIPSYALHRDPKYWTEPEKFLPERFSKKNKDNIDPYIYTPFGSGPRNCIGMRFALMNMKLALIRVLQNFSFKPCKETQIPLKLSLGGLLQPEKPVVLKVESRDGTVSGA
Sequence of Rap guanine nucleotide exchange factor 4 (Homo sapiens) (Q8WZA2 whole entry, looked up): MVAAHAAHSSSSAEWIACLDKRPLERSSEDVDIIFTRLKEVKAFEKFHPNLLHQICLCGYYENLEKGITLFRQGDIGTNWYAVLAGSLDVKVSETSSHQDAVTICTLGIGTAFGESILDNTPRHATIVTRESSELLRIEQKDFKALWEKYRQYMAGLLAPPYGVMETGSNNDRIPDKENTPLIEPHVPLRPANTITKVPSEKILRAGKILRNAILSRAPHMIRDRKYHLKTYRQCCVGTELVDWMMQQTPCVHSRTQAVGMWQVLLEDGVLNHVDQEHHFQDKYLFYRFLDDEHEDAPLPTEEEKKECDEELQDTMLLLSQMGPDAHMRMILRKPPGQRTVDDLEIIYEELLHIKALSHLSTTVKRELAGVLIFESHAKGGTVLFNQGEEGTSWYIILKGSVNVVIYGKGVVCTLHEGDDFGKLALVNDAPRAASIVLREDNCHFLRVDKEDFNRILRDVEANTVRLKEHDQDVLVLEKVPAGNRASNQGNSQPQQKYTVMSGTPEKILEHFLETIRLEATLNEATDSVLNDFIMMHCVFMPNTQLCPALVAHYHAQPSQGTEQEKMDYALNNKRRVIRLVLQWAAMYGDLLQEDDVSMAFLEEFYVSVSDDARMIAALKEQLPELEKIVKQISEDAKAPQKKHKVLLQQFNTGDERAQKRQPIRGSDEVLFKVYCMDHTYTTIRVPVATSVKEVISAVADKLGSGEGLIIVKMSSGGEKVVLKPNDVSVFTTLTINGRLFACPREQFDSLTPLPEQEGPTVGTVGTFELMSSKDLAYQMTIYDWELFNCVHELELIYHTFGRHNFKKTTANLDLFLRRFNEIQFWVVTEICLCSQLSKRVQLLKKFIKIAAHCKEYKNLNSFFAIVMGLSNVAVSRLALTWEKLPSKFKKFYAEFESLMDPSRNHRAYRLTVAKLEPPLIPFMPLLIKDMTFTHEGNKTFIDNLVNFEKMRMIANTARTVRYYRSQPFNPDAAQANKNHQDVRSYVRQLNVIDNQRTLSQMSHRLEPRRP
Sequence of Muscarinic acetylcholine receptor M1 (Rattus norvegicus) (P08482 whole entry, looked up): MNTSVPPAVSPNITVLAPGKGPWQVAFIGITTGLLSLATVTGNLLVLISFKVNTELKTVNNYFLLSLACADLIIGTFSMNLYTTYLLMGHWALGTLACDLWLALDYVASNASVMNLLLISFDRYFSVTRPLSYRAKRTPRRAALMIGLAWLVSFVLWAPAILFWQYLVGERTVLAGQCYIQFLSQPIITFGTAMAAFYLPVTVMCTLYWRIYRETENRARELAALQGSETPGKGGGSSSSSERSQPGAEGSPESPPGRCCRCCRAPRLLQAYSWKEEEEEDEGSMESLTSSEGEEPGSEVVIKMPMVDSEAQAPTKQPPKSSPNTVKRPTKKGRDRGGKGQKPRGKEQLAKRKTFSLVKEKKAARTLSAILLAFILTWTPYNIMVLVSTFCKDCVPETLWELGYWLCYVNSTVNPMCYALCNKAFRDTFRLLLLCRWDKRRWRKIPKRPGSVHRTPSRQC
Sequence of DNA dC->dU-editing enzyme APOBEC-3G (Homo sapiens) (Q9HC16 whole entry, looked up): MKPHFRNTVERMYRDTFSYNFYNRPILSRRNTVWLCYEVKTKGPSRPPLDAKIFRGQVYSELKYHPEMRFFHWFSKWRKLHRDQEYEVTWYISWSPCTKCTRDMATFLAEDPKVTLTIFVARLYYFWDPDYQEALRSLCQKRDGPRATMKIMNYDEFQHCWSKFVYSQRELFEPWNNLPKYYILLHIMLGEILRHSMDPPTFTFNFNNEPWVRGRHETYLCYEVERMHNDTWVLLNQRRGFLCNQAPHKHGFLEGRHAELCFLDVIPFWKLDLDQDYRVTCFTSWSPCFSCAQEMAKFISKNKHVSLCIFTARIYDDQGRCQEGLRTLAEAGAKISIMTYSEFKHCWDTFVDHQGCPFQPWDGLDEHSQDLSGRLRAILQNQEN
Sequence of Alpha-galactosidase A (Homo sapiens) (P06280 whole entry, looked up): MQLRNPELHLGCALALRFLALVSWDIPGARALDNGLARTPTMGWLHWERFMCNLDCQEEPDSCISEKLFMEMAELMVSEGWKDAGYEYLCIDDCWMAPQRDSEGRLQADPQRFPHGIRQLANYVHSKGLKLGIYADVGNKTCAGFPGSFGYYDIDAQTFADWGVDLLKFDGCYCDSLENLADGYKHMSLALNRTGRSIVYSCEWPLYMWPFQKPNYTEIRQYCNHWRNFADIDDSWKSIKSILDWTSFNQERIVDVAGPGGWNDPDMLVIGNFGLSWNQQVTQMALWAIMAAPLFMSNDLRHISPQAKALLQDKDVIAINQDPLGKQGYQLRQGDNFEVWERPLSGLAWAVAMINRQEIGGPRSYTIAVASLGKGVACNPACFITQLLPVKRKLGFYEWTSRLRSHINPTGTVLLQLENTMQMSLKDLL

## S=C(S)O[C@@H]1C[C@@H]2C[C@H]1[C@@H]1CCC[C@H]21
[1]
  activity change, negative = inhibition: 6.71% (inactive)
[2]
  Potency: inactive
[3]
  activity change, negative = inhibition: -4.29% (inactive)
[4]
  activity, negative = inhibition: -20.1% (inactive)
[5]
  Potency: > 46 µM (inactive)
[6]
  Potency: > 46 µM (inactive)
[7]
  Potency: inactive
[8]
  Potency: inactive
[9]
  outcome: inactive
[10]
  Potency: 3.98 µM (active)
[11]
  Potency: 3.98 µM (active)
[12]
  Potency: inactive
[13]
  Potency: inactive
[14]
  Potency: inactive
[15]
  Potency: inactive
[16]
  outcome: inactive
[17]
  outcome: inactive
[18]
  outcome: inactive
[19]
  activity change, negative = inhibition: -0.164% (inactive)
[19]; [28]
  max response: 8.79%
[19]; [29]
  max response: 9.53%
[20]
  Potency: inactive
[21]
  Potency: inactive
[22]
  Potency: inactive
[23]
  Potency: inactive
[24]
  outcome: inactive
[25]
  outcome: inactive
[26]
  Potency: inactive

## CC(N)=NCCCC[C@H](N)C(=O)O
[1]
  activity change, negative = inhibition: -1.14% (inactive)
[2]
  Potency: inactive and 39.8 µM (active)
[3]
  activity change, negative = inhibition: -3.86% (inactive)
[4]
  activity, negative = inhibition: -14% (inactive)
[5]
  Potency: > 46 µM (inactive)
[6]
  Potency: > 46 µM (inactive)
[7]
  Potency: inactive
[8]
  Potency: inactive
[9]
  outcome: inactive
[10]
  Potency: inactive
[11]
  Potency: inactive
[14]
  Potency: inactive
[15]
  Potency: inactive
[16]
  outcome: inactive
[17]
  outcome: inactive
[18]
  outcome: inactive
[19]
  activity change, negative = inhibition: -4.89% (inactive)
[19]; [28]
  max response: -8.18%
[19]; [29]
  max response: -10.8%
[27]
  Potency: inactive
[20]
  Potency: inactive
[21]
  Potency: inactive
[22]
  Potency: inactive
